PubChem BioAssay AID1159580 (chemical genetic matrix, 2015)
Screen size: about 5,500 compounds; about 2,000 (36%) were called active. Not shown: some 18% with an inconclusive outcome. Cut-off read from the data, not from the text of the source: active = normalized growth mostly below about 0.91 (no sharp cut-off); inconclusive = no clear call, values can overlap the other calls; inactive = mostly above about 0.92. This is one part of the list.

Test: chemical genetic growth profiling, strain panel (AID 1159580);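 note: tested at 20 µM; growth read once vehicle control cultures reached saturation at 30 °C; 1 = growth at the plate median or of vehicle wells; lower values mean less growth of the strain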
Conditions: growth OD
[1] = S. cerevisiae deletion strains, locus YDL101C, strain DUN1, hits give low values
[2] = S. cerevisiae deletion strains, locus YHR030C, strain SLT2, hits give low values
[3] = S. cerevisiae deletion strains, locus YAL013W, strain DEP1, hits give low values
[4] = S. cerevisiae deletion strains, locus YBR229C, strain ROT2, hits give low values
[5] = S. cerevisiae deletion strains, locus YDR150W, strain NUM1, hits give low values
[6] = S. cerevisiae deletion strains, locus YEL061C, strain CIN8, hits give low values
[7] = S. cerevisiae deletion strains, locus YGR078C, strain PAC10, hits give low values
[8] = S. cerevisiae deletion strains, locus YGR229C, strain SMI1, hits give low values
[9] = S. cerevisiae deletion strains, locus YHR087W, strain rtc3, hits give low values
[10] = S. cerevisiae deletion strains, locus YJL187C, strain SWE1, hits give low values
[11] = S. cerevisiae deletion strains, locus YJR043C, strain POL32, hits give low values
[12] = S. cerevisiae deletion strains, locus YJR075W, strain HOC1, hits give low values
[13] = S. cerevisiae deletion strains, locus YKL190W, strain CNB1, hits give low values
[14] = S. cerevisiae deletion strains, locus YLR039C, strain RIC1, hits give low values
[15] = S. cerevisiae deletion strains, locus YLR058C, strain SHM2 (second series), hits give low values
[16] = S. cerevisiae deletion strains, locus YLR085C, strain ARP6, hits give low values
[17] = S. cerevisiae deletion strains, locus YLR262C, strain YPT6, hits give low values
[18] = S. cerevisiae deletion strains, locus YML094W, strain GIM5, hits give low values
[19] = S. cerevisiae deletion strains, locus YMR219W, strain ESC1, hits give low values
[20] = S. cerevisiae deletion strains, locus YMR263W, strain SAP30, hits give low values
[21] = S. cerevisiae deletion strains, locus YNL153C, strain GIM3, hits give low values
[22] = S. cerevisiae deletion strains, locus YNL298W, strain CLA4 (second series), hits give low values
[23] = S. cerevisiae deletion strains, locus YNL322C, strain KRE1, hits give low values
[24] = S. cerevisiae deletion strains, locus YNR030W, strain Alg12, hits give low values
[25] = S. cerevisiae deletion strains, locus YPL055C, strain LGE1, hits give low values
[26] = S. cerevisiae deletion strains, locus YPL241C, strain CIN2, hits give low values
[27] = S. cerevisiae deletion strains, locus YPR135W, strain CTF4, hits give low values
[28] = S. cerevisiae strains, strain wild type, hits give low values

Measured: normalized growth

O=C(Nc1cc2ccccc2s1)N1CCN(Cc2c(F)cccc2Cl)CC1
inactive: S. cerevisiae deletion strains, locus YAR019C, strain CDC15, hits give low values 0.994 | S. cerevisiae deletion strains, locus YBL105C, strain PKC1, hits give low values 0.974 | S. cerevisiae deletion strains, locus YBR135W, strain CKS1, hits give low values 0.986 | S. cerevisiae deletion strains, locus YBR136W, strain MEC1, hits give low values 0.973 | S. cerevisiae deletion strains, locus YBR160W, strain CDC28, hits give low values 0.972 | S. cerevisiae deletion strains, locus YDL017W, strain CDC7, hits give low values 0.983 | S. cerevisiae deletion strains, locus YDL028C, strain MPS1, hits give low values 0.988 | [1] 0.982 | S. cerevisiae deletion strains, locus YDL108W, strain KIN28, hits give low values 0.989 | S. cerevisiae deletion strains, locus YDL132W, strain cdc53, hits give low values 0.983 | S. cerevisiae deletion strains, locus YDL214C, strain PRR2, hits give low values 0.938 | S. cerevisiae deletion strains, locus YDR052C, strain DBF4, hits give low values 0.986 | S. cerevisiae deletion strains, locus YDR054C, strain cdc34, hits give low values 0.968 | S. cerevisiae deletion strains, locus YDR226W, strain ADK1, hits give low values 0.979 | S. cerevisiae deletion strains, locus YDR477W, strain SNF1, hits give low values 0.943 | S. cerevisiae deletion strains, locus YER123W, strain YCK3, hits give low values 0.946 | S. cerevisiae deletion strains, locus YER133W, strain GLC7, hits give low values 0.95 | S. cerevisiae deletion strains, locus YFL009W, strain cdc4, hits give low values 0.981 | S. cerevisiae deletion strains, locus YFL029C, strain CAK1, hits give low values 0.984 | S. cerevisiae deletion strains, locus YFR003C, strain YPI1, hits give low values 0.983 | S. cerevisiae deletion strains, locus YFR019W, strain FAB1, hits give low values 0.958 | S. cerevisiae deletion strains, locus YFR028C, strain CDC14, hits give low values 0.988 | S. cerevisiae deletion strains, locus YGR040W, strain KSS1, hits give low values 0.925 | S. cerevisiae deletion strains, locus YGR052W, strain FMP48, hits give low values 0.986 | S. cerevisiae deletion strains, locus YGR092W, strain DBF2, hits give low values 0.972 | [2] 0.938 | S. cerevisiae deletion strains, locus YHR079C, strain IRE1, hits give low values 0.934 | S. cerevisiae deletion strains, locus YHR082C, strain KSP1, hits give low values 0.982 | S. cerevisiae deletion strains, locus YHR205W, strain SCH9, hits give low values 0.972 | S. cerevisiae deletion strains, locus YIL147C, strain SLN1, hits give low values 0.982 | S. cerevisiae deletion strains, locus YJL095W, strain BCK1, hits give low values 0.927 | S. cerevisiae deletion strains, locus YJL128C, strain PBS2, hits give low values 0.965 | S. cerevisiae deletion strains, locus YJL157C, strain FAR1, hits give low values 0.913 | S. cerevisiae deletion strains, locus YJR016C, strain ILV3, hits give low values 0.997 | S. cerevisiae deletion strains, locus YJR066W, strain TOR1 (second series), hits give low values 0.904 | S. cerevisiae deletion strains, locus YJR066W, strain TOR1, hits give low values 0.979 | S. cerevisiae deletion strains, locus YKL048C, strain ELM1, hits give low values 0.983 | S. cerevisiae deletion strains, locus YKL067W, strain YNK1, hits give low values 0.946 | S. cerevisiae deletion strains, locus YKL101W, strain HSL1, hits give low values 0.918 | S. cerevisiae deletion strains, locus YKL193C, strain SDS22, hits give low values 0.986 | S. cerevisiae deletion strains, locus YKL203C, strain TOR2, hits give low values 0.975 | S. cerevisiae deletion strains, locus YLR133W, strain CKI1, hits give low values 0.928 | S. cerevisiae deletion strains, locus YLR403W, strain SFP1, hits give low values 0.906 | S. cerevisiae deletion strains, locus YML070W, strain DAK1, hits give low values 0.915 | S. cerevisiae deletion strains, locus YMR001C, strain CDC5, hits give low values 0.984 | S. cerevisiae deletion strains, locus YMR205C, strain PFK2 (second series), hits give low values 0.95 | S. cerevisiae deletion strains, locus YMR277W, strain FCP1, hits give low values 0.983 | S. cerevisiae deletion strains, locus YNL006W, strain LST8, hits give low values 0.989 | S. cerevisiae deletion strains, locus YNL020C, strain ARK1, hits give low values 0.928 | S. cerevisiae deletion strains, locus YNL161W, strain CBK1, hits give low values 0.988 | S. cerevisiae deletion strains, locus YNL183C, strain NPR1, hits give low values 0.944 | S. cerevisiae deletion strains, locus YNL207W, strain RIO2, hits give low values 0.976 | S. cerevisiae deletion strains, locus YNL222W, strain SSU72, hits give low values 0.988 | S. cerevisiae deletion strains, locus YNL307C, strain MCK1 (second series), hits give low values 0.961 | S. cerevisiae deletion strains, locus YOL078W, strain AVO1, hits give low values 0.982 | S. cerevisiae deletion strains, locus YOL136C, strain PFK27, hits give low values 0.911 | S. cerevisiae deletion strains, locus YOR061W, strain CKA2, hits give low values 0.952 | S. cerevisiae deletion strains, locus YOR119C, strain RIO1, hits give low values 0.993 | S. cerevisiae deletion strains, locus YOR231W, strain MKK1, hits give low values 0.877 | S. cerevisiae deletion strains, locus YOR329C, strain SCD5, hits give low values 0.972 | S. cerevisiae deletion strains, locus YPL031C, strain PHO85, hits give low values 0.942 | S. cerevisiae deletion strains, locus YPL153C, strain RAD53, hits give low values 0.917 | S. cerevisiae deletion strains, locus YPL204W, strain HRR25, hits give low values 0.915 | S. cerevisiae deletion strains, locus YPL209C, strain IPL1, hits give low values 0.976 | S. cerevisiae deletion strains, locus YPL256C, strain CLN2, hits give low values 0.888 | S. cerevisiae deletion strains, locus YPR025C, strain CCL1, hits give low values 0.986 | S. cerevisiae deletion strains, locus YPR106W, strain ISR1, hits give low values 0.962 | S. cerevisiae deletion strains, locus YPR111W, strain DBF20, hits give low values 0.962 | S. cerevisiae deletion strains, strain NNK1, hits give low values 0.972 | S. cerevisiae deletion strains, strain TSCII, hits give low values 0.986
active: S. cerevisiae deletion strains, locus YLR113W, strain HOG1, hits give low values 0.853

O=C(Nc1ccccc1)N1CCN(C(c2ccccc2)c2ccccc2)CC1
inactive: [3] 0.988 | [4] 0.992 | [1] 0.994 | S. cerevisiae deletion strains, locus YDL134C, strain PPH21, hits give low values 1.01 | [5] 1 | [6] 0.997 | [7] 1 | [8] 1 | [2] 0.963 | [9] 0.993 | [10] 1.01 | [11] 0.978 | [12] 1.02 | [13] 0.989 | [14] 0.992 | [15] 0.991 | [16] 1.06 | [17] 0.985 | [18] 1.04 | [19] 1.01 | [20] 0.989 | [21] 0.994 | [22] 0.966 | [23] 1 | [24] 0.986 | [25] 1.08 | [26] 1.03 | [27] 0.902 | [28] 0.973

O=C1C(c2ccc(Br)cc2)=C(O)c2ccccc21
active: [4] 0.912 | [7] 0.915 | [9] 0.868 | [10] 0.913 | [12] 0.851 | [15] 0.893 | [19] 0.896 | [23] 0.938
inactive: [3] 0.981 | [1] 0.953 | [5] 0.958 | [6] 0.99 | [8] 0.952 | [2] 0.849 | [11] 0.978 | [13] 0.983 | [14] 0.974 | [16] 0.982 | [17] 0.957 | [18] 0.983 | [20] 1.02 | [21] 0.966 | [22] 0.994 | [24] 0.989 | S. cerevisiae deletion strains, locus YOL006C, strain TOP1, hits give low values 1.01 | [25] 0.928 | [26] 1.03 | [27] 0.942 | [28] 0.979
